Compound activity: PubChem, several laboratories
The list is not random: actives were taken first. Their share in the collection is about 2.3%.
GLD-1 TGE inh: GLD-1-TGE RNA interaction inhibition (C. elegans). 0.44% of 320,000 active. Q17339. inhibition, % at 5.96 µM. purified GLD-1 + fluorescein TGE RNA, fluorescence polarization;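 active = percent inhibition above a per-plate cutoff, the plate mean of test compounds plus 3 SD, cut at about 30% in these data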;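 also: 0% = DMSO wells with GLD-1 and probe and 100% = wells lacking GLD-1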
Target sequence (Q17339 whole entry, looked up): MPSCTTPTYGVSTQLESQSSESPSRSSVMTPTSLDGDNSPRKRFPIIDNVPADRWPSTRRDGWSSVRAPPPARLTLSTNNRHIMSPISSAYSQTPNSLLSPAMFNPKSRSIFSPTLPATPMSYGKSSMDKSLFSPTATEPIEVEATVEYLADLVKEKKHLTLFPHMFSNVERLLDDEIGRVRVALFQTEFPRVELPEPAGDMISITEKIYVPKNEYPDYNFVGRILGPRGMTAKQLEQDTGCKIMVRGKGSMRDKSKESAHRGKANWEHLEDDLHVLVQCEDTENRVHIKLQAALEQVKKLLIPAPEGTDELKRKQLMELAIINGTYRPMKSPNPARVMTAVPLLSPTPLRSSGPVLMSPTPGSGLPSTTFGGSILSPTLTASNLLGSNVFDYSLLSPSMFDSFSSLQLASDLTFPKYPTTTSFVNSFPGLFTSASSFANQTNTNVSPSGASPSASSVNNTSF
MCL1-BIM inh: inhibitors of human MCL1 binding to BIM-BH3 peptide. GST-MCL1 / FITC-Bim-BH3 fluorescence polarization. inhibition, % at 10.9 µM. 0.68% of 320,000 active. Q07820. AID 2057;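 active = inhibition above the mean inhibition of all tested compounds plus 3 SD, set per campaign, cut at about 40% in these data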;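 also: 0% = DMSO wells and 100% = unlabeled Bim-BH3 peptide control; higher means more loss of mP so more displacement of Bim peptide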
Mcl1 Noxa PPI: Mcl-1/Noxa interaction inhibition | Q07820 | TR-FRET Mcl-1/Noxa peptide binding, 2 h | inhibition, % at 21.7 µM | 1.5% of 220,000 active;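 active = compounds that cut the protein-peptide binding signal by more than 50% relative to plate controls in a single-dose test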;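 also: His-tagged Mcl-1 with rhodamine Noxa BH3 peptide and terbium anti-His antibody; 0% = Mcl-1 plus Noxa peptide wells and 100% = peptide-only wells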
Mcl1 Bid PPI: Mcl-1/Bid interaction inhibition; AID 1021; Q07820; 0.97% of 220,000 active; TR-FRET Mcl-1/Bid-Dy647 peptide binding, 1536-well; inhibition, % at 21.7 µM;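 active = compounds that cut the binding signal by more than half at the single screening dose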;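 also: His-tagged Mcl-1 with europium anti-His antibody binding Bid BH3 peptide; 0% = Mcl-1 plus peptide wells and 100% = peptide-only wells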
Bcl-xL primary: inhibitors of human Bcl-xL; Q07817; GST-Bcl-xL / FITC-Bim BH3 peptide fluorescence polarization; inhibition, % at 10.9 µM; 0.7% of 320,000 active; AID 2129;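 active = inhibition above the mean of all tested compounds plus 3 SD, cutoff set per campaign, cut at about 30% in these data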;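 also: 0% = DMSO wells and 100% = unlabeled Bim-BH3 peptide competitor; inhibitors lower millipolarization by displacing the labeled peptide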
Target sequence (Q07817 whole entry, looked up): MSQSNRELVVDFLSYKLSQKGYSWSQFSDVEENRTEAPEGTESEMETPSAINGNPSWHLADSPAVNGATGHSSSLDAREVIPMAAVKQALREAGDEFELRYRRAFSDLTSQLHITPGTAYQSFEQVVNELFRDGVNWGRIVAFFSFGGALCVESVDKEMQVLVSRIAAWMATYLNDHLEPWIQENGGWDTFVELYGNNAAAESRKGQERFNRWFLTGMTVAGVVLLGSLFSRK
Mcl-1 Bim block: inhibitors of Bim-Mcl-1 interaction, human; Bead-based flow cytometry, Bim peptide-Mcl-1 binding; inhibition, % at 10 µM; 0.1% of 190,000 active; in the data active = inhibition above about 40%;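 also: 0% = no compound tracer wells and 100% = peptide blocker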
The depositor's hits bear a star; i = inactive; . = not tested or not shown; ! = not confirmed by another sample.

SMILES | GLD-1 TGE inh | MCL1-BIM inh | Mcl1 Noxa PPI | Mcl1 Bid PPI | Bcl-xL primary | Mcl-1 Bim block
CC(NC(=O)c1ccccc1)C(=O)OCC(=O)c1ccc(Br)cc1 (centres undefined) | -1 | 10 | . | . | 169* | .
O=C(Nc1ccccc1)Nc1ccc2ncoc2c1 | 6 | 0 | 15 | -27 | 2 | 91*
NCCNC[C@@H]1COC2(CCCCCCCCCCC2)O1 | -2 | -2 | 24 | 59* | -1 | .
Cc1ccccc1N1CCN(C2CCCN(C(=O)c3noc4c3CCCC4)C2)CC1 (centres undefined) | 3 | 7 | . | . | -1 | .
CCSc1nc2ccccc2n1CC(N)=O | 2 | 3 | 12 | -11 | 6 | -7
Cc1[nH]nc(-c2ccc(OCc3cnn(-c4ccccc4)c3)cc2O)c1Oc1ccccc1F | 0 | -1 | -11 | 59* | 5 | -1
COc1ccccc1NC(=O)c1cc2cc(Br)ccc2cc1O | 9 | 17 | 88* | -34 | 3 | .
Cc1ccc(NC(=O)Cn2c(O)c(N=NC(=O)c3ccncc3)c3ccccc32)cc1 | 2 | 4 | 39 | 27 | 3 | -3
CCCCCCN(C(=O)CCCCCN1C(=O)NC(c2ccc(-c3ccccc3)cc2)C(C(=O)OCc2ccccc2)=C1C)C(C(=O)NCCCC)c1ccc(O)c(C(=O)OC)c1 (centres undefined) | . | . | -8 | -9 | . | .
CC(=O)Nc1ccc(C(=O)NC(CC(=O)O)c2ccc(Cl)cc2)cc1 (centres undefined) | 3 | -4 | -3 | 10 | 1 | 0
CC(NC(=O)c1ccnn1C)C1CCCO1 (centres undefined) | 2 | 9 | 0 | -14 | 7 | 0
CC(C)(C)OC(=O)C[C@@H]1C/C=C\C[C@@H](CC(=O)NCCO)C(=O)NCCOC1=O | 4 | . | . | . | . | .
Cc1cccn2c(=O)c3cc(C(=O)NCc4ccco4)c(=N)n(CCOCCO)c3nc12 | 24 | 43* | 33 | -49 | 55* | 4
Cc1cccc(-n2c(O)c(C=Nc3ccccc3-c3n[nH]c(=S)[nH]c3=O)c3ccccc3c2=O)n1 | 0 | 9 | 45 | -20 | 12 | .
O=C1NN(c2cccc(Br)c2)C(=O)/C1=C\c1ccc(O)cc1 | 7 | 1 | . | . | 8 | .
COc1cc([N+](=O)[O-])ccc1NC(=S)Nn1cnnc1 | 1 | 4 | . | . | 36* | .
COCCCNC1=C(Cl)C(=O)c2ccccc2C1=O | 3 | -2 | 25 | -41 | 0 | .
COc1ccc2c(c1)oc(=O)c1ccccc12 | 12 | 0 | 27 | -11 | 9 | 4
CCc1ccc(NC(=O)Cn2ncc3c4ccccc4n(C)c3c2=O)cc1 | 4 | -7 | -5 | 10 | 2 | .
COc1ccc(CNC(=O)COC(=O)c2cc(-c3ccco3)nc3ccccc23)cc1 | . | . | 89* | 9 | . | -1
COc1cc(/C=C(/C#N)c2nc3ccccc3[nH]2)ccc1OCC(=O)Nc1ccccc1C(C)C | -3 | -1 | 34 | 59* | -5 | 16
CCn1c(SCC(=O)Nc2cccc(S(=O)(=O)N(C)c3ccccc3)c2)nnc1C1CC1 | -2 | 6 | . | . | 6 | .
COc1ccc(-c2cc(C(=O)NCC3CCCO3)on2)cc1OC (centres undefined) | 7 | 1 | . | . | 34* | .
CCOc1ccc(/C=N/NC(=O)c2cc(-c3ccco3)nc3ccccc23)cc1 | -1 | -2 | 45 | -19 | -5 | 0
Cn1c(C(=O)N2CCC(C(=O)NCc3ccccc3)CC2)cc2sccc21 | -1 | 3 | . | . | -1 | .
SMILES | GLD-1 TGE inh | MCL1-BIM inh | Mcl1 Noxa PPI | Mcl1 Bid PPI | Bcl-xL primary | Mcl-1 Bim block
CCCCCCn1cnc2c(c1=O)c1nc3ccccc3nc1n2/N=C/c1ccco1 | . | . | 39 | 58* | . | -1
CCc1noc(C)c1C(=O)Nc1cc(S(=O)(=O)N2CCOCC2)ccc1OC(C)C | 2 | -17 | . | . | -10 | .
O=C(O)c1cc(O)ccc1N=Nc1ccccc1 | -1 | 1 | 5 | -46 | 2 | .
CCOC(=O)Nc1ccc2c(c1)N(C(=O)OCCN(C)C)c1ccccc1CC2 | 1 | 1 | 26 | 76*! | 6 | 0
Cc1cc(NC(=O)CSc2nnc3c(C)cc4ccccc4n23)no1 | 7 | -4 | 2 | -21 | 2 | 0
Cn1cnnc1SCC(=O)Nc1cccc(S(=O)(=O)N2CCCCCC2)c1 | -9 | 5 | 6 | -25 | 5 | -5
COCCN(CCOC)S(=O)(=O)c1ccc(C(=O)Nc2c(C)n(C)n(-c3ccccc3)c2=O)cc1 | 5 | -3 | 102* | -18 | 0 | .
COc1ccc(N2CCN(C(=O)c3ccc(CSc4ccccc4)cc3)CC2)cc1 | -5 | -1 | 96* | -17 | -1 | -2
CCOc1ccc(NC(=S)NN2C(C)CCCC2C)cc1 (centres undefined) | 2 | 32 | 25 | 57* | 5 | -8
O=[N+]([O-])c1ccc(Cl)c(S(=O)(=O)N2CCCCCC2)c1 | -1 | 1 | 2 | -14 | 0 | -3
CCN1/C(=C/C=C/C=C/c2sc3ccccc3[n+]2CC)Sc2ccccc21 | -32 | 140* | -252 | i | 128* | .
Cc1ccc(/C=C/C(=O)Nc2sc3c(c2C#N)CCCC3)o1 | 3 | 6 | 51* | 14 | 5 | -4
c1ccc(Cn2nnc3c(NCc4ccc5c(c4)OCO5)nc(C4CC4)nc32)cc1 | 7 | 6 | -26 | 52* | 4 | 3
O=C(O)c1cc(-c2ccco2)nc2ccccc12 | 14 | 46* | 36 | -33 | 34* | -3
Cc1ccccc1C(=O)Nc1ccc(N2CCCC2)cc1 | 6 | 7 | 33 | -56 | 15 | 1
Cc1ccc(C(=O)NNc2c3ccccc3nc3ccccc23)cc1 | 7 | 17 | 81* | 12 | 16 | .
Cc1ccc2nc(NC(=O)c3ccccn3)sc2c1 | -8 | 10 | -16 | -84 | 2 | -2
CC(C)(C)c1ccc(OCC(O)CN2CCOCC2)cc1 (centres undefined) | -3 | -3 | . | . | 5 | .
CCOC(=O)c1nn(-c2ccccc2)c(C#N)c1N | -11 | 14 | 2 | -29 | 3 | 41*
Clc1cncc(Cl)c1NNc1c2ccccc2nc2ccccc12 | 11 | 4 | 58* | -9 | 10 | -6
CCOC(=O)C1=C(c2ccccc2)N=c2s/c(=C\c3cc(OC)c(OC)c(OC)c3)c(=O)n2C1c1cccs1 (centres undefined) | 4 | 27 | -23 | -32 | 35* | 2
Cc1ccnc(NC(c2ccncc2)c2c(C)[nH]c3ccccc23)c1 (centres undefined) | 3 | 8 | 35 | 51* | 8 | -4
O=C(Nc1ccc2c(c1)OCO2)c1cc2ncc(Br)cn2n1 | . | . | 58* | -58 | . | 3
Cc1cnc(C(=O)OCc2nc3ccsc3c(=O)[nH]2)cn1 | 14 | 36 | . | . | 30* | .
NS(=O)(=O)c1ccc(CNC(=O)c2ccc(NS(=O)(=O)c3ccc4[nH]c(=O)[nH]c4c3)cc2)cc1 | 3 | 1 | . | . | 0 | .
Nc1nnc(SCC(=O)N2CCN(c3cccc(Cl)c3)CC2)n1-c1ccccc1 | -5 | 2 | 1 | -19 | 5 | -3
O=C1/C(=C/C=C/c2ccccc2)Oc2c1ccc(O)c2CN1CCN(CCO)CC1 | 8 | 22 | -23 | -23 | 20 | .
